In PubChem BioAssay AID504848 (National Center for Advancing Translational Sciences (NCATS), 2011):
The whole screen tested about 2,300 compounds, of which about 1,400 (61%) were called active. About 29% were inconclusive and are not listed. Calls follow the shape of the dose curve; as a rule, active = well fitted inhibition curve with a large enough effect; inconclusive = small, poorly fitted or top-dose-only effect, or effect the other way; inactive = no such curve, though single readings can be large or run the other way. The set was probably picked from earlier hits. The list shows a part of the results.

assay: Confirmation screen for delayed death inhibitors of the malarial parasite plastid, 96 hour incubation; also: nearly all actives have a fitted effect of over 60% in size; settings: P. falciparum luciferase growth in erythrocytes; series mostly up to 28.7 µM
Procedure, shortened: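 Erythrocytes infected with luciferase-expressing P. falciparum (2% hematocrit, 0.1% parasitemia final) in RPMI 1640 with 0.5% Albumax, exposed to compounds 96 h at 37 C, 5% CO2. Growth inhibition read as decreased luciferase luminescence.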
Potency is read from the fitted curve at half-maximal effect.

| SMILES | Potency |
| --- | --- |
| O=C(Nc1ccncc1)c1ccc(Cl)c(S(=O)(=O)N2CCCC2)c1 | 8.91 µM (active) |
| CCOCCCNC(=S)N1CCN(c2nc(-c3ccccc3)cs2)CC1 | 12.6 µM (active) |
| O=c1cc(CSc2ccc(Cl)cc2)nc(-c2ccccn2)[nH]1 | 3.16 µM (active) |
| N#Cc1cc(Oc2cccc3cccnc23)c(-n2nnc3ccccc32)cc1C#N | 5.62 µM (active) |
| C/C(=N/OCO/N=C(\C)c1ccccc1)c1ccccc1 | inactive |
| CCCOc1ccccc1/C=C1\SC(N2CCCCC2)=NC1=O | 0.891 µM (active) |
| Cc1ccc(OCC(=O)NNc2c3ccccc3nc3ccccc23)cc1 | 6.31 µM (active) |
| CCCCNC(=O)c1onc(CSc2ccccc2C)c1C(=O)O | inactive |
| O=c1[nH]c(C(F)(F)F)nc2ccc3ccccc3c12 | inactive |
| COc1cc(/C=C2\COC/C(=C\c3ccc(O)c(OC)c3)C2=O)ccc1O | 3.55 µM (active) |
| NC1=NC[C@H](Cc2ccc(O)cc2)N1CCc1cccc(F)c1 | 3.16 µM (active) |
| CC(C)Cc1ccc(C(=O)Nc2ccc(Cc3ccncc3)cc2)o1 | 10 µM (active) |
| CC(C)NC(=O)NC(=O)COC(=O)c1ccccc1Oc1ccccc1 | inactive |
| COc1ccc(N2CCN(CCCn3c(=S)[nH]c4ccccc4c3=O)CC2)cc1 | 12.6 µM (active) |
| CCC1CCCCN1CCCNC(=O)CNC(=O)c1nn(-c2ccc(OC)c(Cl)c2)c(=O)c2ccccc12 (configuration not stated) | 6.31 µM (active) |
| NC(=O)COc1ccc(C(=O)/C=C2/C(=O)Nc3ccccc32)cc1 | inactive |
| Cc1ccc(NC(=O)c2ccc(Nc3c([N+](=O)[O-])cc([N+](=O)[O-])cc3[N+](=O)[O-])cc2)cc1 | 2.24 µM (active) |
| Cc1ccc(Nc2nc(=O)c3cccnc3s2)c(Br)c1 | inactive |
| Cc1c(OCC(=O)NCC(O)c2ccccc2)ccc2c3c(c(=O)oc12)CCC3 (configuration not stated) | 10 µM (active) |
| O=C(COc1ccc(Cl)cc1)Nc1cc(S(=O)(=O)N2CCCCC2)ccc1N1CCCCC1 | 5.01 µM (active) |
| COc1ccc(C#Cc2ccc3c(=O)c4ccccc4n(C)c3c2)cc1 | 10 µM (active) |
| Cc1cccc(C)c1Nc1c(-c2ccc(N3CCOCC3)cc2)nc2ncccn12 | 12.6 µM (active) |
| O=C(CCCl)Nc1nc2c(s1)CCc1ccccc1-2 | 11.2 µM (active) |

| SMILES | Potency |
| --- | --- |
| CC(C)(C)Nc1nc(Cl)nc(NC2CCCCC2)n1 | 12.6 µM (active) |
| Cc1ccc(-n2nnnc2SCC(=O)Nc2ccccc2-c2ccccc2)cc1C | inactive |
| C/C(=C\C(=O)OCCCCCCCCC(=O)O)C[C@@H]1OC[C@H](C[C@@H]2O[C@H]2[C@@H](C)[C@H](C)O)[C@@H](O)[C@H]1O | 0.501 µM (active) |
| CCCc1cc(NCc2ccccn2)n2nc(C)c(-c3ccccc3)c2n1 | 3.55 µM (active) |
| CCc1nn2c(=O)cc(COc3cccc(NC(=O)c4ccco4)c3)nc2s1 | 10 µM (active) |
| Cc1ccc(NC(=O)CSc2nc3ccccc3c(=O)n2CCCN2CCCCC2)cc1Cl | 6.31 µM (active) |
| COc1ccc(/C=C/C(=O)c2ccccc2)cc1Cn1nnc2ccccc21 | 6.31 µM (active) |
| CCOC(=O)c1ccc(NC(=O)c2c(Cl)cc(C)nc2C)cc1 | 12.6 µM (active) |
| COc1ccc(CCNc2cc(C)nc3c(-c4ccc(Cl)cc4)c(C)nn23)cc1OC | 11.2 µM (active) |
| Cc1nn(-c2ccccc2)c(C)c1NC(=O)COC(=O)[C@@H](NC(=O)c1ccccc1)C(C)C | inactive |
| O=C(Nc1ccsc1C(=O)O)c1cccc(C(F)(F)F)c1 | inactive |
| COCCn1c(SCC(=O)Nc2ccccc2F)nc2c(c1=O)SCC2 | inactive |
| O=C(N/N=C/c1ccc([N+](=O)[O-])cc1)c1cccc(N2CCCC2=O)c1 | 10 µM (active) |
| CC(C)(C)c1nc(SCC(=O)Nc2ccc(N3CCOCC3)cc2)c2ccccc2n1 | 8.91 µM (active) |
| COc1ccccc1NC(=O)c1ccc2nc(-c3ccccc3)c(-c3ccccc3)nc2c1 | inactive |
| CCc1nc(Nc2ccncc2)c2oc3ccccc3c2n1 | 3.98 µM (active) |
| Fc1cccc(CNc2ncnc3ccc(-c4ccc5c(c4)OCO5)cc23)c1 | 4.47 µM (active) |
| COc1ccc(CC(=O)NCC2CCCN(Cc3ccc(F)c(OC)c3)C2)cc1 (configuration not stated) | 7.08 µM (active) |
| CCc1nn(CCCC(=O)NCc2ccccc2C)c(=O)c2cc3occc3n12 | 7.08 µM (active) |
| Cc1nn(C(C)C(=O)NCCCc2ccccc2)c(=O)c2nn(-c3ccccc3)c(C)c12 (configuration not stated) | 12.6 µM (active) |
| COc1ccc(-c2c(C(C)=O)c(C)n(C)c2C)cc1 | 10 µM (active) |
| COc1ccc(Cn2c(-c3ccccc3)nc3c(c(=O)c4ccccc4n3C)c2=O)cc1 | 10 µM (active) |
| O=C(C1CCC(=O)N1Cc1ccccc1Cl)N1CCN(c2cccc(Cl)c2)CC1 (configuration not stated) | 11.2 µM (active) |

| SMILES | Potency |
| --- | --- |
| CC(C)(C)C(=O)NNC(=O)c1cc(C(C)(C)C)nn1Cc1ccccc1 | 14.1 µM (active) |
| Cc1c(CCO)sc[n+]1CC(=O)OCCC12CC3CC(CC(C3)C1)C2 | 3.16 µM (active) |
| O=C(CCNC(=O)c1ccc(Cl)cc1)NC1CCCc2ccccc21 (configuration not stated) | 12.6 µM (active) |
| S=c1[nH]nc(COc2ccccc2)n1/N=C/C(Cl)=C/c1ccccc1 | 12.6 µM (active) |
| COc1cccc(NC(=O)[C@H](Cc2c[nH]c3ccccc23)NC(=O)[C@@H]2Cc3ccccc3CN2)c1 | 12.6 µM (active) |
| CCOc1cc(/C=C/c2cc(C(F)(F)F)[nH]c(=O)n2)ccc1O | 14.1 µM (active) |
| O=C(CN1C2=NCCCN2c2ccccc21)c1ccc2c(c1)OCO2 | 7.08 µM (active) |
| O=C1N=C(N2CCN(c3ccccc3)CC2)S/C1=C/c1cccs1 | 12.6 µM (active) |
| COc1ccc(NC(=O)NC2CCCc3ccccc32)c(OC)c1 (configuration not stated) | 6.31 µM (active) |
| COc1ccc2cc(C(=O)/C=C/c3cc(OC)c(O)c(OC)c3)ccc2c1 | 15.8 µM (active) |
| Cc1ccc(S(=O)(=O)N2CCN(C(=O)c3cc(S(=O)(=O)N(C)C)ccc3N3CCCC3)CC2)c(C)c1 | 8.91 µM (active) |
| CCCSc1sc(C(=O)OC)c(-c2cccs2)c1C#N | inactive |
| CCCNC(=O)COc1coc(CN2CCN(c3cccc(Cl)c3)CC2)cc1=O | 10 µM (active) |
| CN(Cc1ccc(Cl)c(Cl)c1)C(=O)C1=CC=CN2CCS(=O)(=O)N=C12 | 5.01 µM (active) |
| Cc1ccc(/C=N/NC(=O)CSc2nc3ccccc3c(=O)n2-c2ccccc2C)s1 | 6.31 µM (active) |
| O=C(NC1C=CS(=O)(=O)C1)c1sc2ccccc2c1Cl (configuration not stated) | 0.398 µM (active) |
| O=C(CN(c1ccc2c(c1)OCCO2)S(=O)(=O)c1ccccc1)NCc1ccc(Cl)cc1 | 12.6 µM (active) |
| O=C(CCN1C(=O)/C(=C/c2ccccc2Cl)SC1=S)N1CCOCC1 | 10 µM (active) |
| Cc1nn(Cc2c(Cl)cccc2Cl)c(C)c1NC(=O)c1cc(C(C)C)on1 | inactive |
| CCCN1CCN(C(=O)C2CCN(S(=O)(=O)c3ccc4c(c3)NC(=O)C(C)S4)CC2)CC1 (configuration not stated) | 7.08 µM (active) |
| CN(CC(=O)Nc1ccc(F)c(Cl)c1)S(=O)(=O)c1ccc2c(c1)n(C)c(=O)c(=O)n2C | 10 µM (active) |
| CCCCCCCCC[n+]1cccc2c3ccccc3ccc21 | 0.158 µM (active) |
| CCN1C(=O)[C@@H]2[C@@H](c3ccc(SC4CCCCC4)c(OC)c3)N3CCC[C@@]3(C(=O)OC)[C@@H]2C1=O | 2.51 µM (active) |

| SMILES | Potency |
| --- | --- |
| Cc1onc(-c2c(Cl)cccc2Cl)c1C(=O)N=C(N)N1CC(C)OC(C)C1 (configuration not stated) | 7.08 µM (active) |
| C=CCNC(=O)c1onc(CSc2cccc(C)c2)c1C(=O)O | inactive |
| COC(=O)[C@]1(CC(C)C)N[C@H](c2ccc(-c3ccc(F)cc3)c(OC)c2)[C@@H]2C(=O)N(C)C(=O)[C@@H]21 | 2 µM (active) |
| Cn1c(=O)[nH]c(=O)c2c1nc(NCc1ccccc1)n2Cc1ccc(F)cc1 | 3.55 µM (active) |
| CC[C@@H](C(=O)[C@@H](C)[C@@H](O)[C@H](C)CCc1ccc(C)c(O)c1C(=O)O)[C@H]1O[C@](CC)([C@H]2CC[C@](O)(CC)[C@H](C)O2)C[C@@H]1C | 0.631 µM (active) |
| CC(C)NS(=O)(=O)c1ccc(NC(=S)NC(=O)c2ccc(-c3ccccc3)cc2)cc1 | 5.01 µM (active) |
| CCC(=O)Nc1cccc(C(=O)/C=C/c2cc(Br)ccc2OC)c1 | 7.94 µM (active) |
| Cc1cccc2c1NC(=O)/C2=C\C(=O)c1cccs1 | inactive |
| COc1ccc(C(=O)Nc2nnc(S(=O)(=O)N3CCOCC3)s2)cc1 | 15.8 µM (active) |
| CCOC(=O)C1CCCCN1Cc1cccc(OCc2ccccc2)c1 (configuration not stated) | 12.6 µM (active) |
| Cc1ccc(NC(=O)c2ccc3c(SCC(=O)O)c4c(nc3c2)CCCC4)c(Br)c1 | 7.94 µM (active) |
| CCCC(=O)N1CCN(c2ccc(NC(=O)c3ccc([N+](=O)[O-])o3)cc2)CC1 | 6.31 µM (active) |
| COC(=O)C(=Cc1ccccc1[N+](=O)[O-])C(=O)OC | 3.98 µM (active) |
| COCCNC(=O)c1cccc(OC2CCN(Cc3cccc(SC)c3)CC2)c1 | 12.6 µM (active) |
| COc1cc2c(cc1OC)CN(C(=O)COc1ccccc1[N+](=O)[O-])CC2 | 14.1 µM (active) |
| Cc1c(OC(C)C(=O)NCC2CCC(C(=O)O)CC2)ccc2c1oc(=O)c1ccccc12 (configuration not stated) | 12.6 µM (active) |
| O=C(NCCN1CCOCC1)c1ccc(Cl)c(S(=O)(=O)N2CCCCC2)c1 | 14.1 µM (active) |
| CC(C)C[C@H](NC(=O)c1[nH]cnc1C(=O)N[C@@H](C)C(=O)OC(C)(C)C)C(=O)OC(C)(C)C | 10 µM (active) |
| COc1ccc(NC2=C(NC(C)=O)C(=O)c3ccccc3C2=O)cc1 | 3.16 µM (active) |
| COc1ccc(C(=O)Nc2c(N)nc(SCC(=O)Nc3ccc(NC(C)=O)cc3)[nH]c2=O)cc1OC | 12.6 µM (active) |
| CC1CCCN(Cc2c(O)ccc3c(=O)c(-c4nc5ccccc5s4)c(N)oc23)C1 (configuration not stated) | 0.316 µM (active) |
| S=C(NCc1ccncc1)Nc1ccc(Br)cc1Cl | 12.6 µM (active) |
| Cc1ccc(C(=O)NCC(=O)NCCCc2ccccc2)s1 | inactive |
